# Source: PubChem BioAssay (EPA / NIEHS)
# Calls of active or inactive are those of the source. Rule for the calls: active = hit-call score of the fitted dose curve at least 0.9, where 1 is the maximum; inactive = score below 0.9.
# Experiment: Tanguay_ZF_120hpf_ANY: Oregon State University Tanguay Lab 120 Hour Post-fertilization zebrafish Assay for Any Mortality and Malformation (AID 2284404)
# Experimental: Tanguay_ZF_120hpf is a whole embryo, multiplexed endpoint assay using zebrafish larvae exposed for 120 hours post fertilization on a 96-well plate.Tanguay_ZF_120hpf_ANY is one of one assay component(s) measured or calculated from the Tanguay_ZF_120hpf assay. It is designed to make measurements of developmental malformations and mortality as detected with brightfield microscopy and combines scoring from 13 other assay components measuring more specific morphologies.Data from the assay component Tanguay_ZF_120hpf_ANY was analyzed into 1 assay endpoints. This assay endpoint, Tanguay_ZF_120hpf_ANY, was analyzed in the positive analysis fitting direction relative to DMSO as the negative control and baseline of activity. Using a type of morphology reporter, gain-of-signal activity can be used to understand changes in developmentals as they relate to the whole embryo. To generalize the intended target to other relatable targets, this assay endpoint is annotated to the zebrafish development intended target family, where the subfamily is embryonic morphogenesis and mortality.
# Zebrafish husbandry: Tropical 5D wild-type adult zebrafish were housed in at an approximate density of 1000 per 100 gallon tank at the Sinnhuber Aquatic Research Laboratory, Oregon State University, Corvallis, OR. Each tank was kept at standard laboratory conditions of 28C on a 14-h light/10-h dark photoperiod in fish water consisting of reverse osmosis water supplemented with a commercially available salt (Instant Ocean). Spawning funnels were placed into the tanks the night prior, and embryos were collected and staged. To increase bioavailability, the chorion was enzymatically removed using pronase (63.6mg/ml, >/= 3.5U/mg, Sigma-Aldrich: P5147) at 4 hours post fertilization (hpf) using a custom automated dechorionator.Chemical exposures: Six hpf dechorionated embryos were placed 1 embryo per well in a 96-well plate prefilled with 90 ul of EM using automated embryo placement systems (AEPS). Ten microliters of each row of dilution plate 2 was added to 2 exposure plates. The final DMSO concentration used was 0.64% (vol/vol). Thirty-two embryos were also exposed to 5uM trimethyltin chloride (positive control). Plates were sealed to prevent evaporation and foil covered to reduce light exposure and kept in a 28C incubator. Embryos were statically exposed until 120 hpf. At 24 hpf, embryos were assessed for photomotor response using a custom photomotor response analysis tool (PRAT) and for developmental toxicity endpoints (MO24: mortality at 24 hpf, DP: developmental progression, SM: spontaneous movement, and NC: notochord distortion). At 120 hpf, locomotor activity was measured using Viewpoint Zebralab and assessed for 13 endpoints. Zebrafish acquisition and analysis program (ZAAP), a custom program designed to inventory, acquire, and manage zebrafish data, was used to collect developmental endpoints as either present or absent (i.e., binary responses were recorded). If mortality occurred for an embryo (at either 24 or 120 hpf), the non-mortality endpoints were not measured.
SMILES,outcome,AC50
O=S(=O)(Cl)C(F)(F)C(F)(F)C(F)(F)C(F)(F)C(F)(F)C(F)(F)C(F)(F)C(F)(F)F,inactive,
NC(=O)C(F)(F)C(F)(F)C(F)(F)F,inactive,
OCCCCC(F)(F)C(F)(F)C(F)(F)C(F)(F)F,inactive,
COC(F)(C(F)F)C(F)(F)F (configuration not stated),inactive,
CN(C(=O)C(F)(F)C(F)(F)C(F)(F)F)[Si](C)(C)C,inactive,
O=C(O)C(F)(F)C(F)(F)C(F)(F)OC(F)(C(F)(F)F)C(F)(F)F,inactive,
C[Si](Cl)(Cl)CCC(F)(F)C(F)(F)C(F)(F)C(F)(F)C(F)(F)C(F)(F)F,inactive,
OCC(O)CC(F)(F)C(F)(F)C(F)(F)C(F)(F)C(F)(F)C(F)(F)C(F)(F)C(F)(F)F (configuration not stated),,5.14 µM (active)
FC(F)(F)C(F)(F)C(F)(F)C(F)(F)C(F)(F)C(F)(F)CC[Si](Cl)(Cl)Cl,inactive,
O=C(O)CCC(F)(F)C(F)(F)C(F)(F)F,inactive,
CCOC(=O)CC(=O)C(F)(F)C(F)(F)F,inactive,
O=C(O)C(F)(F)C(F)(F)C(F)(F)OC(F)(F)F,inactive,
NC(=O)C(F)(F)C(F)(F)C(F)(F)C(F)F,inactive,
OC(O)C(F)(F)C(F)(F)F,inactive,
CNS(=O)(=O)C(F)(F)C(F)(F)C(F)(F)C(F)(F)C(F)(F)C(F)(F)C(F)(F)C(F)(F)F,,55.5 µM (active)
NC(=O)C(F)(F)C(F)(F)C(F)(F)C(F)(F)C(N)=O,inactive,
O=C(F)C1(F)C(F)(F)C(F)(F)C(F)(F)C(F)(F)C1(F)F,inactive,
O=C(O)CCC(F)(F)C(F)(F)C(F)(F)C(F)(F)C(F)(F)C(F)(F)C(F)(F)F,inactive,
FC(F)(F)C(F)(F)C(F)(F)CC1CO1 (configuration not stated),inactive,

SMILES,outcome,AC50
OCC(F)(F)C(F)(F)C(F)(F)C(F)(F)C(F)(F)C(F)(F)C(F)(F)C(F)(F)CO,,16.7 µM (active)
OCCCC(F)(F)C(F)(F)C(F)(F)C(F)(F)C(F)(F)C(F)(F)C(F)(F)C(F)(F)F,inactive,
O=S(=O)(OCC(F)(F)F)C(F)(F)C(F)(F)C(F)(F)C(F)(F)F,inactive,
NC(O)(C(F)(F)F)C(F)(F)F,inactive,
OCC(F)(F)C(F)(F)C(F)(F)C(F)(F)C(F)(F)C(F)(F)CO,inactive,
C=CC(=O)OCC(F)(F)C(F)(F)C(F)(F)COC(=O)C=C,,5.92 µM (active)
O=S(=O)(O)CCC(F)(F)C(F)(F)C(F)(F)C(F)(F)C(F)(F)C(F)(F)C(F)(F)C(F)(F)F,,74.4 µM (active)
FC(F)(F)C(F)(F)C(F)(F)C(F)(F)C(F)(F)C(F)(F)C(F)(F)CCI,inactive,
OCC(O)CC(F)(F)C(F)(F)C(F)(F)C(F)(F)F (configuration not stated),inactive,
C=CC(=O)OCCC(F)(F)C(F)(F)C(F)(F)C(F)(F)F,inactive,
C=CC(=O)OCC(F)(F)C(F)(F)C(F)(F)C(F)(F)C(F)(F)C(F)(F)C(F)(F)C(F)F,inactive,
CCN(CCO)S(=O)(=O)C(F)(F)C(F)(F)C(F)(F)C(F)(F)C(F)(F)C(F)(F)C(F)(F)C(F)(F)F,inactive,
OCC(F)(F)C(F)(F)C(F)(F)CO,inactive,
NS(=O)(=O)C(F)(F)C(F)(F)C(F)(F)C(F)(F)C(F)(F)C(F)(F)F,,10.6 µM (active)
O=S(=O)(O)CCC(F)(F)C(F)(F)C(F)(F)C(F)(F)F,inactive,
CO[Si](C)(CCC(F)(F)C(F)(F)C(F)(F)C(F)(F)C(F)(F)C(F)(F)F)OC,inactive,
NC(=O)C(F)(F)C(F)(F)C(F)(F)C(F)(F)C(F)(F)C(F)(F)C(F)(F)F,,43.4 µM (active)
O=C(O)C(F)(F)C(F)(F)C(F)(F)C(=O)O,inactive,
